gsp ag: gsp mutant agonism | gsp mutant cells, cAMP HTRF, 30 min | Potency, µM (series often up to 76.9 µM), for inactives: at the highest dose activation (cAMP increase), usual class: activators | 340,000 tested, 0.13% active | AID 624287; active = well fitted activation curve with a large enough effect; inconclusive = small, poorly fitted or top-dose-only effect, or another doubt; inactive = no such curve, though single readings can be large or run the other way; cell line not stated here;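 note: phosphodiesterase inhibitor Ro 20-1724 added with compounds to block cAMP breakdown; potency is the fitted concentration of half-maximal effect; nearly all actives have a fitted effect of over 60% in size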
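Cells in DMEM/10% FBS with G418 were pretreated with compounds in DMSO plus […] (300 uM stock) for 30 min at 37C. cAMP was measured by HTRF (cAMP-d2 plus anti-cAMP antibody-K) after 30 min at room temperature.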
hERG WT inh: KCNH2 (human, wildtype) channel inhibition. Q12809. U2OS, BacMam KCNH2, thallium flux FluxOr; hits give low values. activity change, % at 1.84 µM. 340,000 tested, 0.37% active. AID 720551;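 active = maximum activity change below -70%; inconclusive = maximum activity change between -70% and -50%; inactive = maximum activity change above -50%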; note: % is set by controls: 0 for no effect and ±100 for the full control effect
Target sequence (Q12809 whole entry, looked up): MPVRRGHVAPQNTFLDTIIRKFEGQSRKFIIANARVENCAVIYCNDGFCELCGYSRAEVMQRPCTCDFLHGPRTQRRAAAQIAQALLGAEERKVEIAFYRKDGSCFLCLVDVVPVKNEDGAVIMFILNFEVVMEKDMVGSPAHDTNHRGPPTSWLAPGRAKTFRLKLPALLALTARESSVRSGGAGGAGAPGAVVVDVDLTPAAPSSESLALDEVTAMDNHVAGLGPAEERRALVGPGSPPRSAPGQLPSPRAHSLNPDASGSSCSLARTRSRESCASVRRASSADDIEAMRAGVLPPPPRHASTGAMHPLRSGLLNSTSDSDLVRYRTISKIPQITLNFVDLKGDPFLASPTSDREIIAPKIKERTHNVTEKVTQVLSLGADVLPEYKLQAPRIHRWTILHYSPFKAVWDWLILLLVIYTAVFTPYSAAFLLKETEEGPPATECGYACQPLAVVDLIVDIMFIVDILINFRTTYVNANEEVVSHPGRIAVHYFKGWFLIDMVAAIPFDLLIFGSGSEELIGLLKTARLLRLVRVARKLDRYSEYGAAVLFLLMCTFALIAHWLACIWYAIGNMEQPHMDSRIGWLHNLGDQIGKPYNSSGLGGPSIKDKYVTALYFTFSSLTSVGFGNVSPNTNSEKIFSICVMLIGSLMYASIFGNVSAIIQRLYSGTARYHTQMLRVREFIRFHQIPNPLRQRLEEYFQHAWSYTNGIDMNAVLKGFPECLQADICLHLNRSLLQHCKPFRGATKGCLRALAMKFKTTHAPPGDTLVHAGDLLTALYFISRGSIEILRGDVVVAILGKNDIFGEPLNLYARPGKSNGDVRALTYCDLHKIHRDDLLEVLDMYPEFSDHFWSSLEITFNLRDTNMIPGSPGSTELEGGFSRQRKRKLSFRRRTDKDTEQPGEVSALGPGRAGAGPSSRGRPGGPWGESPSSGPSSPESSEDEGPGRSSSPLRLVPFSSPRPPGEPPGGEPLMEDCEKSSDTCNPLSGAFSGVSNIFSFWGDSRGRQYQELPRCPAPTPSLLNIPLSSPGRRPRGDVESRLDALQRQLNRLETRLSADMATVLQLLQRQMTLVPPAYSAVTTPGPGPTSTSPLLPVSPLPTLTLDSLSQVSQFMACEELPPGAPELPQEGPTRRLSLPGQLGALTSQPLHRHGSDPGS
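U2OS cells were transduced with wild-type KCNH2 virus (2.03 x 10^8 / mL) for 4 h at room temperature, then cultured overnight at 37 C. Thallium flux was read with FluxOr dye. Rate constants were normalized to DMSO controls.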
Glioma ERSR ind: induces the endoplasmic reticulum stress response in human glioma cells; AID 602332; 420,000 tested, 0.02% active; Potency, µM, without a hit: at the top dose activation, most hits filed as activators; U87-MG GRP78 promoter luciferase reporter, 16 h; active = well fitted activation curve with a large enough effect; inconclusive = small, poorly fitted or top-dose-only effect; inactive = no such curve, though single readings can be large or run the other way; note: potency is the fitted concentration of half-maximal effect; series mostly up to about 76 µM; % of control where 0% means no effect; nearly all actives have a fitted effect of over 35% in size
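Stably transfected U87-MG glioma cells carrying a GRP78-based luciferase sensor; 16 h compound incubation. Luminescence end-point read 10 min after Bright-Glo addition at room temperature.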
KCNH2 3.1 block: inhibitors of human KCNH2 3.1 potassium channel isoform | U2OS KCNH2 3.1, thallium flux FluxOr; hits give low values | activity change, % (tested at about 1.8 µM) | 340,000 tested, 0.95% active | AID 720553;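 active = maximum activity change below -70%; inconclusive = maximum activity change from -70% to -50%; inactive = maximum activity change above -50%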;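 note: thallium influx rate constant from kinetic fluorescence after stimulation buffer; % is set by controls: 0 for no effect and ±100 for the full control effect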
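Measured as rate of thallium-driven FluxOr signal in transduced U2OS cells carrying the 3.1 channel, read kinetically for 2 min upon stimulation; values are rate constants scaled to DMSO control wells.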
pAkt inh: Akt phosphorylation inhibition; Neuro2A IGF-stimulated pAkt S473 HTRF, 20 min; hits give low values; activity change, % for hits at 50 µM; 360,000 tested, 0.32% active; AID 651550; in the data active = activity change below about -80%; inconclusive = mostly about -51% to -80%; note: % is set by controls: 0 for no effect and ±100 for the full control effect
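Neuro2A cells (4,500/well, DMEM with 0.5% FBS) were treated with compound at a single 50 µM final concentration, stimulated with 6 nM IGF for 20 min at 37 °C, and lysed. Phospho-Akt Ser473 was read by HTRF as 665/615 ratio ×10^4.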
gsp antag: antagonists of gsp mutant (McCune-Albright syndrome); gsp-mutant cells, cAMP HTRF, 30 min; Potency, µM (highest dose often 76.9 µM), for the others: at the highest dose activity change, negative = inhibition, most hits filed as inhibitors; 340,000 tested, 0.4% active; AID 624288; calls by dose curve; cell line not stated here;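 note: intracellular cAMP measured with PDE inhibitor Ro 20-1724 present during compound exposure; potency is the fitted concentration of half-maximal effect; % is set by controls: 0 for no effect and ±100 for the full control effect; nearly all actives have a fitted effect of over 65% in size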
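Measurement of cellular cAMP by homogeneous time-resolved fluorescence following a 30 min compound exposure at 37C. The PDE inhibitor […] was present throughout; the assay buffer was DPBS with 0.05% BSA and 0.005% Tween 20.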
An asterisk follows results filed as active; i = inactive; ? = inconclusive; . = no result given; [ ] = remark or other dose. A selection: hits, their analogues and other compounds. The true share with any hit is near 1.6%.

SMILES	gsp ag	hERG WT inh	Glioma ERSR ind	KCNH2 3.1 block	pAkt inh	gsp antag
O=C(/C=C1\NC2(CCCC2)Cc2ccccc21)C(=O)N/N=C/c1ccccc1O	-7.1%	-22.1	-1.1%	-85.4*	i	-13.9%
COc1ccc(-n2cnnc2SCC(=O)N2CCN(c3ccccc3)CC2)cc1	22.1%	10.0	-5.0%	2.5	-107.6%*	-3.3%
OC(CNCCC(c1ccccc1)c1ccccc1)COc1ccccc1 (stereo not given)	-1.6%[15.4 µM]	-11.1	-16.9%	-97.5*	i	5.8%
Cc1nc2ccccn2c1/C(O)=C1\C(=O)C(=O)N(CCCn2ccnc2)C1c1ccncc1 (stereo not given)	17.8µM*	-7.0	-1.0%	-0.9	i	13.5%
O=C(CN1CCCCC1)Nc1ccc(S(=O)(=O)N2CCCCCC2)cc1	-29.6%	55.1	-1.7%	-83.1*	i	2.7%
O=C(COC(=O)c1ccccc1OCc1cccc(Br)c1)Nc1ccc(Br)cc1	.	.	-4.3%	.	.	.
Cc1ccc([N+](=O)[O-])c(OCCN2CCC(Cc3ccccc3)CC2)c1	19.4%[15.4 µM]	-4.2	-8.3%	-93.3*	i	4.5%
CC1CCN(C(=O)CSc2ccc(-c3cccc([N+](=O)[O-])c3)nn2)CC1	8.5%[15.4 µM]	-5.2	-2.4%	21.1	i	28.2µM*
COc1ccc(C(=O)N(CN2CCCC2=O)c2ccccc2OC)cc1OC	-58.9%	-2.3	-1.5%	2.8	-111.0%*	5.6%
CCOC(=O)Nc1ccc2c(c1)N(C(=O)CCN1CCN(CCO)CC1)c1ccccc1S2	-2.4%	16.5	-2.0%	-5.0	-123.5%*	16.6%
NS(=O)(=O)c1cccc(NC(=O)COC(=O)CCC(=O)c2cccs2)c1	-2.3%	-2.5	-3.0%	-70.9*	i	6.9%
COC(=O)c1ccccc1N(Cc1ccccc1)S(C)(=O)=O	27.4%	-10.0	-2.0%	-4.9	i	8.3%
Cc1ccc(C(OCC(O)CNCc2ccc(F)cc2)c2ccccc2)cc1 (stereo not given)	?	-78.7*	-14.2%	-106.3*	i	-8.8%
CN1CCN(c2ccc(Cl)cc2NC(=O)c2cccc(S(=O)(=O)N(C)C)c2)CC1	12.3%	-14.1	-3.1%	-0.3	i	7.9%
CCn1c2ccccc2c2cc(/C=N/n3c(-c4cc(C)[nH]n4)n[nH]c3=S)ccc21	-1.4%[15.4 µM]	0.6	-0.5%	-8.4	i	35.5µM*
COc1ccc(OC)c(NC(=O)c2nc(S(=O)(=O)Cc3ccc(F)cc3)ncc2Cl)c1	.	.	-10.0%	.	.	.
COc1ccccc1OCC(=O)NNC(=O)C1CCN(c2ncnc3sc(C)c(C)c23)CC1	27.5%	-11.7	-5.5%	-5.6	i	-23.9%
COc1ccc(CNCCC(c2ccccc2)c2ccc(OC(C)C)cc2)cc1OC (stereo not given)	11.3%[15.4 µM]	?	-2.0%	?	i	-6.8%
CN(C)S(=O)(=O)Oc1ccc(C(=O)Nc2ccc([N+](=O)[O-])cc2)cc1	7.0%	-9.4	-4.7%	21.2	i	3.6%
c1ccc(-c2ccc(OCCCNC3CCCC3)cc2)cc1	16.4%[15.4 µM]	-10.3	-3.4%	-92.1*	i	16.7%
Cn1c2c(c3cnc4cc(Cl)ccc4c31)CNCC2	.	.	-1.9%	.	.	.
CC(c1ncncc1F)[C@](O)(Cn1cncn1)c1ccc(F)cc1F (stereo not given in full)	.	.	-1.8%	.	.	.
CCC1CN(Cc2cn[nH]c2-c2ccccc2)Cc2cc(OC)ccc2O1 (stereo not given)	.	.	2.6%	.	.	.
COc1cccc(C2/C(=C(\O)c3ccc4c(c3)OCCO4)C(=O)C(=O)N2CCCn2ccnc2)c1 (stereo not given)	12.6µM*	2.9	9.7%	-3.2	i	25.5%
Cc1cccc(C)c1NS(=O)(=O)c1ccc(NC(=O)c2ccc(Cl)c([N+](=O)[O-])c2)cc1	?	-20.3	-13.5%	-7.1	i	25.1µM*
SMILES	gsp ag	hERG WT inh	Glioma ERSR ind	KCNH2 3.1 block	pAkt inh	gsp antag
Brc1cc(Br)c2nc(-c3ccc(N4CCOCC4)cc3)ccc2c1	?	3.1	0.7%	-17.6	i	11.2µM*
C=CCn1c(=O)c2ccccc2n2c(Sc3nnnn3-c3ccccc3)nnc12	8.0%	3.4	1.5%	-12.0	-109.9%*	-2.0%
COc1ccc(NC(=O)CN2CCCC2c2cccs2)cc1S(=O)(=O)N1CCCCC1 (stereo not given)	16.8%	-0.4	-4.1%	-3.1	i	35.5µM*
Cc1cc(C)c(C#N)c(SCC(=O)Nc2ccc(S(=O)(=O)Nc3ncccn3)cc2)n1	-7.2%[15.4 µM]	5.6	0.4%	.	i	-10.6%
CCc1ccccc1OCCCOc1ccc(OC)cc1	-12.1%	-1.4	-0.1%	-99.2*	i	-8.5%
CCn1ccc(C(=O)NC2=C(C#N)CCC2)n1	-12.6%	-2.3	-5.3%	2.2	-115.0%*	4.1%
O=Nc1ccc(/C=C/c2ccnc3ccccc23)cc1	.	.	-3.5%	.	.	.
Cc1oc(-c2cccc(NC(=O)c3ccccn3)c2)nc1CNC(=O)C#Cc1ccccc1	.	.	-2.1%	.	.	.
Cc1cc(NC(=O)COC(=O)CC2CCCC2)c([N+](=O)[O-])cc1C	?	-12.7	-0.6%	-72.3*	i	-3.1%
CN(C)S(=O)(=O)c1cccc(NC(=S)N/N=C/c2cccc(O)c2)c1	-11.2%	3.6	2.6%	15.0	i	4.9%
COc1cc2nc(CCc3nc4cc(OC)c(OC)cc4[nH]3)[nH]c2cc1OC	.	.	1.1%	.	.	.
Cc1nc2cccc(C(=O)Oc3ccc([N+](=O)[O-])cc3)c2o1	-2.5%[15.4 µM]	7.1	-3.3%	-8.3	i	0.0%
CSc1ccc(NC(=O)NCCN2CCc3ccccc3C2)cc1	-4.1%	13.7	1.3%	-19.7	i	-16.3%
O=C(/C=C/c1ccccc1)CC(=O)c1ccccc1	16.7%[15.4 µM]	2.2	5.0%	-86.0*	i	0.6%
CCCCCCCn1c(=N)n(CC(O)c2ccco2)c2ccccc21 (stereo not given)	-13.2%[15.4 µM]	-38.4	-9.7%	-106.1*	i	-9.3%
CC(=O)OC[C@H]1O[C@@H](O/N=C(\C)CCN2CCc3nc(-c4ccccc4)c(-c4ccccc4)cc3C2)[C@H](OC(C)=O)[C@@H](OC(C)=O)[C@H]1OC(C)=O	.	.	-2.0%	.	.	.
O=c1[nH]c2ccc(NC(=S)NC3CCCCC3)cc2[nH]1	-16.9%[15.4 µM]	-0.8	-1.8%	3.6	i	.
CSc1ccc(NC(=O)NCCCN2CCC(Cc3ccccc3)CC2)cc1	3.9%	-48.4	-3.4%	-106.5*	i	17.4%
c1ccc(C[C@H]2CN=C(Nc3ccccc3)N2CC2CCC2)cc1	-1.0%	-6.8	-1.7%	-13.8	i	-0.6%
O=C(c1ccoc1)N1CCCC(CO)(CCCc2ccccc2)C1 (stereo not given)	-20.2%	-16.4	3.3%	-154.9*	i	10.2%
O=C(Nc1cccc2ccccc12)/C(=C\c1cccc([N+](=O)[O-])c1)NC(=O)c1cccs1	-10.4%	-103.1*	-3.1%	-85.8*	i	20.0%
COc1ccc(CC(=O)NCc2ccc(-n3cccc3)cc2)cc1OC	-6.7%[15.4 µM]	5.1	-6.3%	2.8	i	9.8%

Assay outcomes deposited in PubChem by National Center for Advancing Translational Sciences (NCATS).
